In PubChem BioAssay (NCI) one finds growth data, which are given here for 15 molecules.

Assay in all cases: NCI-60 one-dose screen, 48 h (100 = growth as untreated, 0 = no growth, -100 = all killed)
Common to all, as to conditions: 10 µM unless noted

The test system of test [1] is T-47D breast.
Test [2] relates to BT-549 breast.
Test [3] concerns MDA-MB-435 melanoma.
In test [4] the test system is SW-620 colon.
Test [5] concerns MCF7 breast.
Test [6] has as its system HCT-116 colon.
The test system of test [7] is HCC-2998 colon.
Test [8] has as its system KM12 colon.

Compounds without any hit were thinned out: in the full panel of roughly 83,000, 20% have a hit.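 How to read the values: 0–100, growth inhibition (40 = 60% inhibited); 0, no net growth; -100 to 0, cell death (-40 = 40% of starting cells died; -100 = all dead).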 A number with no mark means an inactive call. The source made the active and inactive calls. Rule for the calls: active = growth percent below 10; inactive = the rest.

Take `CN(C)c1ccc(Nc2cc(-c3cccc(OC(F)(F)F)c3)nc3ccc(N4CCCC4)cc23)cc1`: the growth was 70.5% in test [1]; -49.6% (active) in test [2]; -73.6% (active) in test [3]; -48.1% (active) in test [4]; -14.7% (active) in test [5]; -31.2% (active) in test [6]. The values for the growth in test [7] and in test [8] were 91.1% and -45.5% (active), respectively.
For the molecule `CCc1ccc(C(=O)/C=C/C23c4ccccc4C(c4ccccc42)C2C(=O)NC(=O)C23)cc1` (stereo not given), the growth in test [1] was 21.9%; in test [2], -7.29% (active); in test [3], -46.6% (active); in test [4] it was 8.84% (active); in test [5], 16.6%; in test [6] it was -40% (active). Moreover, the results for the growth in test [7] and in test [8] were 24.5% and 11.2%, respectively.
Consider `C=C(C)[C@@H]1CC[C@]2(C)[C@H](CC=C3[C@@H]4[C@H](C)[C@@H](C)CC[C@]4(CO)CC[C@]32C)[C@@]1(C)CCCN`, for which the growth was -34.1% (active) in test [1]; 55.3% in test [2]; -60.3% (active) in test [3]; -74.8% (active) in test [4]; 0.962% (active) in test [5]; -57.8% (active) in test [6]. The growth in test [7] is -93.3% (active); in test [8] it was -41.3% (active).
Turning to `CCOC(=O)Cn1c(O)c(N=Nc2ccc(S(N)(=O)=O)cc2)c2cc(Br)ccc21`, the growth is 78.1% in test [1]; 119% in test [2]; 92% in test [3]; 62.7% in test [4]; 84% in test [5]; 13.9% in test [6]. Besides, the values for the growth in test [7] and in test [8] were 95.5% and 70.7%, respectively.
Regarding `COc1ccc(-c2csc(NC(=O)CSc3nc(-c4ccccc4)cc(=O)[nH]3)n2)cc1`, the growth in test [1] is 15.1%; in test [2], 8.89% (active); in test [3], 49.9%; in test [4] it was 93.5%; in test [5], 50.7%; in test [6], 35.8%. Also, the results for the growth in test [7] and in test [8] were 83.5% and 73.9%, respectively.
Turning to `COC(=O)[C@]1(C)CCC[C@]2(C)[C@H]3C[C@H]4C(C(C)C)=C[C@]3(CC[C@H]21)[C@H]1[C@@H]4[C@@H](OCCC#N)CC[C@@H]1OCCC#N`, the growth in test [1] is 9.81% (active); in test [2], 19.8%; in test [3], 42.7%; in test [4] it was 47.8%; in test [5], 9.07% (active); in test [6], 15.4%. The growth in test [7] is 65.1%; in test [8], 40.2%.
For the molecule `COc1cc(/C=C/C(=O)c2cccc(Nc3nc(Nc4ccccc4)nc(Nc4ccccc4)n3)c2)cc(OC)c1OC`, the growth in test [1] was 42.2%; in test [2], 64.2%; in test [3], 68.8%; in test [4], 35.4%; in test [5], 22.9%; in test [6], 15.1%. The growth in test [7] is 16.7%; in test [8] it was 52.7%.
Consider `COc1ccc2[nH]cc(-c3nc(-c4cn(C)c5c(Cl)nccc45)cs3)c2c1`, for which the growth is 11.6% in test [1]; 45% in test [2]; 6.78% (active) in test [3]; -5.25% (active) in test [4]; 43.9% in test [5]; 43.9% in test [6]. The growth in test [7] is 62%; in test [8] it was 32%.
Regarding `c1cnc2[nH]cc(-c3csc(-c4cn(CCCN5CCOCC5)c5ccccc45)n3)c2c1`, the growth in test [1] was 27.1%; in test [2], 50.3%; in test [3], 6.18% (active); in test [4], 39.5%; in test [5], 28.6%; in test [6], 29.8%. In addition, the figures for the growth in test [7] and in test [8] were 58.6% and 28.1%, respectively.
In the case of `CCOC(=O)c1cn2ncnc(Oc3ccc(NC(=O)NC4CCCCC4)c(Cl)c3)c2c1C`, the growth in test [1] was 85%; in test [2], 90.4%; in test [3] it was 85.6%; in test [4], 81.6%; in test [5], 51.7%; in test [6], 81.4%. Also, the results for the growth in test [7] and in test [8] were 94.6% and 96.9%, respectively.
In the case of `CC(C)c1ccc(NC(=O)Nc2ccc(NC(=O)CCCC(=O)NOCc3ccccc3)cc2)cc1`, the growth in test [1] is 59.3%; in test [2], 106%; in test [3] it was 89.1%; in test [4], 107%; in test [5], 80.2%; in test [6], 93.4%. Further, the growth was 66% in test [7] and 94.4% in test [8].
On to `CCn1c(=S)sc2c(Nc3ccc(F)cc3)nc(-c3cccnc3)nc21`, for which the growth in test [1] is 30.5%; in test [2], 54.2%; in test [3] it was 81.1%; in test [4], 90.6%; in test [5], 73.1%; in test [6], 21.4%. Further, the growth is 86.1% in test [7] and 69.7% in test [8].
In the case of `O=C(CCc1nnc(Cn2cnc3nc[nH]c3c2=O)o1)c1nc2ncccc2[nH]1`, the growth in test [1] was 94.5%; in test [2], 95.9%; in test [3] it was 99.5%; in test [4] it was 96%; in test [5], 97.2%; in test [6], 97.3%. For the same molecule, the growth in test [7] and in test [8] was 105% in each case.
Take `CO[C@]12C=C/C(=C(/C(=O)OCc3cccnc3)C(=O)CCCCCCCC[C@@]3(OC)C=C/C(=C(/C(=O)OCc4cccnc4)C(=O)CCCCCCCC1)O3)O2`: the growth in test [1] is 38.4%; in test [2], -24.7% (active); in test [3] it was -11.8% (active); in test [4], 13.8%; in test [5] it was 18.5%; in test [6] it was -35.5% (active). In addition, the growth in test [7] was -79.2% (active); in test [8] it was -70.4% (active).
Consider `CC/C(=C(/c1ccc(Cl)cc1)c1ccc(OCCN2CCCC2)cc1)c1ccc(OC)cc1`, for which the growth in test [1] was 43.7%; in test [2], 85.8%; in test [3] it was 73.5%; in test [4], 60.2%; in test [5] it was 18.5%; in test [6], 65.9%. Moreover, the growth in test [7] was 71.1%; in test [8], 56%.
